Experimental data: paper PMC7862700, “An all-to-all approach to the identification of sequence-specific readers for epigenetic DNA modifications on cytosine”

What was measured:
Test in all cases: DAPPL (digital affinity profiling via proximity ligation, sequencing); 10 mM Tris-HCl pH 7.5, 50 mM NaCl, 1 mM DTT, 4% glycerol, room temperature, 30 min; GST-TFs on glutathione beads, 16-mer random dsDNA library, 0.1% formaldehyde crosslink after washing; high values mean tight binding
FEV = molecular target: T1, FEV (Homo sapiens, UniProt Q99581 1-238); conditions: protein: recombinant; tags: N-terminal GST; dsDNA, one strand shown
T1 sequence: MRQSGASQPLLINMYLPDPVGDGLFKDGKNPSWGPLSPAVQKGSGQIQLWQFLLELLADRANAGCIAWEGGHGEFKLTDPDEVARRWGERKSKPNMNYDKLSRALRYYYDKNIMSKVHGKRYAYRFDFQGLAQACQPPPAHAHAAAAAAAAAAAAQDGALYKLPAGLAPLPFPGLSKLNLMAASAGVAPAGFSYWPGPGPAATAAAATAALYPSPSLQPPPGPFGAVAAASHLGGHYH
Procedure, shortened: (§1)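 Binding signal is each hexamer's read frequency for a factor divided by its frequency in the tag-only sample. The factors were GST-fused human transcription factors from yeast, captured on glutathione beads, DNA-barcoded and pooled with that sample. Pools were incubated with 200 nmole of a random double-stranded 16-mer DNA library in Tris/NaCl/DTT/glycerol buffer at room temperature for 30 min, then washed, crosslinked with 0.1% formaldehyde, proximity-ligated with BsaI/T4 ligase (1 h, 37 °C), PCR-amplified and sequenced on an Illumina NextSeq500.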

ETV5 = ETV5 (Homo sapiens, UniProt P41161 1-510); conditions: protein: recombinant; tags: N-terminal GST; dsDNA, one strand shown
Sequence of ETV5 (P41161 whole entry): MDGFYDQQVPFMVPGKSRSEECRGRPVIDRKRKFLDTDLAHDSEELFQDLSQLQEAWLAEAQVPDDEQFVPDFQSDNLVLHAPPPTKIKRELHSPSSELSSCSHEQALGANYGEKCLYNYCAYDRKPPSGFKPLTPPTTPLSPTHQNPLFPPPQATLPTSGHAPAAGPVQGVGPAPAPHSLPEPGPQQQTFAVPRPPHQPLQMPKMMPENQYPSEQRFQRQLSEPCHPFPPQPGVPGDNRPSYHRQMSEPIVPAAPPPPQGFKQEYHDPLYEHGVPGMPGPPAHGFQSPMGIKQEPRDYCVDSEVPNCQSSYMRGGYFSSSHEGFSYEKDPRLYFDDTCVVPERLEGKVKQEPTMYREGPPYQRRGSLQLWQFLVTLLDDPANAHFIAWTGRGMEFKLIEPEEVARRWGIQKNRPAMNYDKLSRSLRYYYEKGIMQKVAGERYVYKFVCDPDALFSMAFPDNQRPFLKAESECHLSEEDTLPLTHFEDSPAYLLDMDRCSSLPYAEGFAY
Procedure, shortened: as §1

HSF1 = HSF1 (Homo sapiens, UniProt Q00613 1-529); conditions: protein: recombinant; tags: N-terminal GST; chain copies: 3; dsDNA, one strand shown
Sequence of HSF1 (Q00613 whole entry): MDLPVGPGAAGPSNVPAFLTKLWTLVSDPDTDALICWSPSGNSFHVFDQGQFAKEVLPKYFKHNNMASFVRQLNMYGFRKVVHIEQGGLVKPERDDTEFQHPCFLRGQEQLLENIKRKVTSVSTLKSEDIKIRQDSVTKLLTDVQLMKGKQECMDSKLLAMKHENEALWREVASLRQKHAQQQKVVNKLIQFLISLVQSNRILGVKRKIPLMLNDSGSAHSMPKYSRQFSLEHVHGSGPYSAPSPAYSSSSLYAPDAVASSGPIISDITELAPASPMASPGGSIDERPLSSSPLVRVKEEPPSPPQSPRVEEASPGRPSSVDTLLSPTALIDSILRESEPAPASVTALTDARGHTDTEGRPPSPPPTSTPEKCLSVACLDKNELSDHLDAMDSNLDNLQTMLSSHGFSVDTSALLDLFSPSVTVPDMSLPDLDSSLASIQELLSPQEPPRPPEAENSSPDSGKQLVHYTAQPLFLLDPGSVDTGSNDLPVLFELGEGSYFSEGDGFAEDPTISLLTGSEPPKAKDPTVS
Procedure, shortened: as §1

SPIC = molecular target: T2, SPIC (Homo sapiens, UniProt Q8N5J4 1-248); conditions: protein: recombinant; tags: N-terminal GST; dsDNA, one strand shown
T2 sequence: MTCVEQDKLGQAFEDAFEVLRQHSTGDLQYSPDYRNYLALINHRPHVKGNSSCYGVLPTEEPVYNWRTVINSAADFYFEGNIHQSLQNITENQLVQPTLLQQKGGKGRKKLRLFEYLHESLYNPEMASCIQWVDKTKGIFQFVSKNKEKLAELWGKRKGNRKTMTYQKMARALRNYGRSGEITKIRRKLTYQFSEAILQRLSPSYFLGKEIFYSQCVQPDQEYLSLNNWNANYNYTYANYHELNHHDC
Procedure, shortened: as §1

ELF4 = ELF4 (Homo sapiens, UniProt Q99607 1-663); conditions: protein: recombinant; tags: N-terminal GST; dsDNA, one strand shown
Sequence of ELF4 (Q99607 whole entry): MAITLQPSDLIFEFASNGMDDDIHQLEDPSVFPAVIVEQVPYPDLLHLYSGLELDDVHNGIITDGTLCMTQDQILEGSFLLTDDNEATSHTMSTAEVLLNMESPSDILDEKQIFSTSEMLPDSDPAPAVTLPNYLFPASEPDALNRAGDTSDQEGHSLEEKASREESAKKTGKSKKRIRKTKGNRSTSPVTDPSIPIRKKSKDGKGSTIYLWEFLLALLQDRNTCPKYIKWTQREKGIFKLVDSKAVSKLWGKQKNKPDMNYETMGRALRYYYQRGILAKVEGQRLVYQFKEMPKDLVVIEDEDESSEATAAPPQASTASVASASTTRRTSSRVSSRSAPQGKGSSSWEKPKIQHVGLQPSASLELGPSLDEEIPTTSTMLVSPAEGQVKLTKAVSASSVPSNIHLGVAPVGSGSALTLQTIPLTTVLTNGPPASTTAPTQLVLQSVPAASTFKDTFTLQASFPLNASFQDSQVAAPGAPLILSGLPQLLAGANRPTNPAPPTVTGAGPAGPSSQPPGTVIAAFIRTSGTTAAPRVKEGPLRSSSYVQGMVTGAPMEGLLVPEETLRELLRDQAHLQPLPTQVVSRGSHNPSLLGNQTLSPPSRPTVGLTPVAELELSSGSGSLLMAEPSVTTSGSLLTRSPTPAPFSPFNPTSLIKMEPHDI
Procedure, shortened: as §1

ELK4 = molecular target: T3, ELK4 (Homo sapiens, UniProt P28324-2 1-405); conditions: protein: recombinant; tags: N-terminal GST; dsDNA, one strand shown
T3 sequence: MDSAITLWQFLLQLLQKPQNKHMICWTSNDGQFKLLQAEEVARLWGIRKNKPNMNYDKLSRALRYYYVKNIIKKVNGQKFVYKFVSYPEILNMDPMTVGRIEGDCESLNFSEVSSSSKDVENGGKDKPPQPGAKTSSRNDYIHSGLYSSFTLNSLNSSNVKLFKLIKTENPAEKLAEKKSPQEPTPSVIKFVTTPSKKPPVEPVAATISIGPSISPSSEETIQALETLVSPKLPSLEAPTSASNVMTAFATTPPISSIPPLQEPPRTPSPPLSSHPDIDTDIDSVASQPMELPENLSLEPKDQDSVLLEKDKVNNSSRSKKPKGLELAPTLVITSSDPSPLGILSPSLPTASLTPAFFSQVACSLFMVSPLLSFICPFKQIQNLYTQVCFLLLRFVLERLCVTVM
Procedure, shortened: as §1

ETV2 = molecular target: T4, ETV2 (Homo sapiens, UniProt O00321 1-342); conditions: protein: recombinant; tags: N-terminal GST; dsDNA, one strand shown
T4 sequence: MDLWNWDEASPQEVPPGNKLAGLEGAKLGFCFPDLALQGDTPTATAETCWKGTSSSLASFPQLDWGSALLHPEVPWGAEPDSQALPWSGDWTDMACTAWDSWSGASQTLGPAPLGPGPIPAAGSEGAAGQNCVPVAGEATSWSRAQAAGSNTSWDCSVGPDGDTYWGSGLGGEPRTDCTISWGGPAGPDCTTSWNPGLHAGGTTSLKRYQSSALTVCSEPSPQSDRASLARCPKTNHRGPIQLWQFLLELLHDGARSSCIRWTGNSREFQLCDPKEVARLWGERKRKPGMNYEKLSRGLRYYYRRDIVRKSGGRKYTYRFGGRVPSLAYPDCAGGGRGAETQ
Procedure, shortened: as §1

ELF3 = molecular target: T5, ELF3 (Homo sapiens, UniProt P78545 1-371); conditions: protein: recombinant; tags: N-terminal GST; dsDNA, one strand shown
T5 sequence: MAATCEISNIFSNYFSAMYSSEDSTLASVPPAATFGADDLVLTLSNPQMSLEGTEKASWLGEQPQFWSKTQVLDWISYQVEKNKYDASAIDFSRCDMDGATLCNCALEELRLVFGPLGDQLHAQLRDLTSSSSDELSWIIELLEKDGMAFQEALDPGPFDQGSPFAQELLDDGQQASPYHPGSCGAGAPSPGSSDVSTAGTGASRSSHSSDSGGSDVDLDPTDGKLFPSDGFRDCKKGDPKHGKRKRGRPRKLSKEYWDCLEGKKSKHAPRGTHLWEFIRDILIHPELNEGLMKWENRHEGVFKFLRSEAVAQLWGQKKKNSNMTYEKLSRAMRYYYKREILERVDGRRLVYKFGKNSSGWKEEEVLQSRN
Procedure, shortened: as §1

CRX = CRX (Homo sapiens, UniProt O43186 1-299); conditions: protein: recombinant; tags: N-terminal GST; dsDNA, one strand shown
Sequence of CRX (O43186 whole entry): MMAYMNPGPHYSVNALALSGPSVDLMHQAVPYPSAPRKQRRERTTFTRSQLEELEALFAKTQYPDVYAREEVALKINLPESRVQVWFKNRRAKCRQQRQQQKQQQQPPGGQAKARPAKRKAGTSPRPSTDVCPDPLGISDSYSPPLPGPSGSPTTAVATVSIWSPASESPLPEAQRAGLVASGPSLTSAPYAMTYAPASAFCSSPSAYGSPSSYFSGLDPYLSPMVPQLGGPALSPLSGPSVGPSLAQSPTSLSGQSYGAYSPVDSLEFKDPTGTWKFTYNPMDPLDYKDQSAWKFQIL
Procedure, shortened: as §1

ETV1 = ETV1 (Homo sapiens, UniProt P50549 1-477); conditions: protein: recombinant; tags: N-terminal GST; dsDNA, one strand shown
Sequence of ETV1 (P50549 whole entry): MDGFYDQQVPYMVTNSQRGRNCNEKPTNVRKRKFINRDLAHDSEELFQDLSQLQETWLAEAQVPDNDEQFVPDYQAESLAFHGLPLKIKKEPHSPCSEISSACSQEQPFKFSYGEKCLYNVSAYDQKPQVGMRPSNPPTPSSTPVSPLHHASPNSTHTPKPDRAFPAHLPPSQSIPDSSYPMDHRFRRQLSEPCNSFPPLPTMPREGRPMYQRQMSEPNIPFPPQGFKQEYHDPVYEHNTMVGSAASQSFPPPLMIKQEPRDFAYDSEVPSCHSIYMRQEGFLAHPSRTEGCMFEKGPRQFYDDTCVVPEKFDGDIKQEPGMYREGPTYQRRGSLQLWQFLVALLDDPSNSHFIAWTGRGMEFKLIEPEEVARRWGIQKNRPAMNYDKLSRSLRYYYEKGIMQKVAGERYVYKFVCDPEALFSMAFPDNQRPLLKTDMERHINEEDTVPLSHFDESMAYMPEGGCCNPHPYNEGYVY
Procedure, shortened: as §1

ERF = molecular target: T6, ERF (Homo sapiens, UniProt P50548 1-548); conditions: protein: recombinant; tags: N-terminal GST; dsDNA, one strand shown
T6 sequence: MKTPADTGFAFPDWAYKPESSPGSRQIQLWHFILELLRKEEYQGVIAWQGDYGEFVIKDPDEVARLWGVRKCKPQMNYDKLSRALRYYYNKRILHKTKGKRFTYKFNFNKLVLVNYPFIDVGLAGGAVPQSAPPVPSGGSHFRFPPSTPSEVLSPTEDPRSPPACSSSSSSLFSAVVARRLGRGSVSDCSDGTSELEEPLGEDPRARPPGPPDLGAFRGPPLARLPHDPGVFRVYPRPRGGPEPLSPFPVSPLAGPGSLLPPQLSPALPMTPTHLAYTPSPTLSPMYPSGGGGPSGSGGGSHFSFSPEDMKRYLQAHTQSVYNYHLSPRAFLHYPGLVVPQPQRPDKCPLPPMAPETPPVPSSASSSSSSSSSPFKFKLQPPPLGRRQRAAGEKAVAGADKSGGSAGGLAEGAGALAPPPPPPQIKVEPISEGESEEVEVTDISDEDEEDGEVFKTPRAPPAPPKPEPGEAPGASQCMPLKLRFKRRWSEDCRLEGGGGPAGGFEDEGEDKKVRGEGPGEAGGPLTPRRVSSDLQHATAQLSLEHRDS
Procedure, shortened: as §1

ETV3L = molecular target: T7, ETV3L (Homo sapiens, UniProt Q6ZN32 1-361); conditions: protein: recombinant; tags: N-terminal GST; dsDNA, one strand shown
T7 sequence: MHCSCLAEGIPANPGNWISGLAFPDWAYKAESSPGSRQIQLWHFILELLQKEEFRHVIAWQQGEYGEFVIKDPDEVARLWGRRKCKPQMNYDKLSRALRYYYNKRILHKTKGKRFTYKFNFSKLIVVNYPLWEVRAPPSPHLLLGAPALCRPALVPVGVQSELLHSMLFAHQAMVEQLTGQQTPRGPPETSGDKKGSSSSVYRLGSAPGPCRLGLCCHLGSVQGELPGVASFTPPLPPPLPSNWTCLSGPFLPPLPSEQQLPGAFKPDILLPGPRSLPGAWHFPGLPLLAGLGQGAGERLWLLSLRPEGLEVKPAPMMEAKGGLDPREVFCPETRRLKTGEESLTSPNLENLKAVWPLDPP
Procedure, shortened: as §1

ETS2 = molecular target: T8, ETS2 (Homo sapiens, UniProt P15036 1-469); conditions: protein: recombinant; tags: N-terminal GST; dsDNA, one strand shown
T8 sequence: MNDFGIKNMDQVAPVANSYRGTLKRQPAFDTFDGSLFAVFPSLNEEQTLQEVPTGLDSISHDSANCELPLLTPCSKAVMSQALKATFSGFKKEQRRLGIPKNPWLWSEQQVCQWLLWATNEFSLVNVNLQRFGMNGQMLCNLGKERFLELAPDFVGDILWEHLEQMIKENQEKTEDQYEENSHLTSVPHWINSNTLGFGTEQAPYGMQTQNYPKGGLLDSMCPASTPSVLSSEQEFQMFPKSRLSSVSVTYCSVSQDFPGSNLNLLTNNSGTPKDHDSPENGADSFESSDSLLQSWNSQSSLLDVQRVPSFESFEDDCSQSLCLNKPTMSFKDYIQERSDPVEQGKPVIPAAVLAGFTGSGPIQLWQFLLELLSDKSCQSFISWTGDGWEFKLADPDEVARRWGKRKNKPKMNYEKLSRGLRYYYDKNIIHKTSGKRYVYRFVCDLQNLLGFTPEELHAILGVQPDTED
Procedure, shortened: as §1

SPDEF = molecular target: T9, SPDEF (Homo sapiens, UniProt O95238 1-335); conditions: protein: recombinant; tags: N-terminal GST; dsDNA, one strand shown
T9 sequence: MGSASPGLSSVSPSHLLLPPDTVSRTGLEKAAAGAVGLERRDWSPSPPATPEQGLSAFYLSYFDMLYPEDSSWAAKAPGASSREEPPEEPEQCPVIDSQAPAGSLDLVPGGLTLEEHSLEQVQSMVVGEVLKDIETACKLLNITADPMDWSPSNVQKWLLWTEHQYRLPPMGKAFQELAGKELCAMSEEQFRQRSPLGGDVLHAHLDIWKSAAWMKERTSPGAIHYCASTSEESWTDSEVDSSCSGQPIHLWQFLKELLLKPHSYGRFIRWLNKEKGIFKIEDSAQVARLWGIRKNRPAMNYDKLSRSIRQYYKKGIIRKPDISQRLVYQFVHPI
Procedure, shortened: as §1

ETV7 = molecular target: T10, ETV7 (Homo sapiens, UniProt Q9Y603 1-341); conditions: protein: recombinant; tags: N-terminal GST; dsDNA, one strand shown
T10 sequence: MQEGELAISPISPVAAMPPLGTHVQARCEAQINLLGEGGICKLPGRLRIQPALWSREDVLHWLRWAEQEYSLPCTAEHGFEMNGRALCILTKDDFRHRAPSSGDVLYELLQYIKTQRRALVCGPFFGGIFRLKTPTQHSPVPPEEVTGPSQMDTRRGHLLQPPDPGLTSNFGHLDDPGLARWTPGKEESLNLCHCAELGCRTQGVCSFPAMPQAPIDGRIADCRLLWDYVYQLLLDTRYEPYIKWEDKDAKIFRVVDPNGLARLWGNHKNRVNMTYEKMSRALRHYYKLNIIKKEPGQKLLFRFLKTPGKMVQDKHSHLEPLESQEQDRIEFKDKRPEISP
Procedure, shortened: as §1

ELF5 = molecular target: T11, ELF5 (Homo sapiens, UniProt Q9UKW6-2 1-255); conditions: protein: recombinant; tags: N-terminal GST; dsDNA, one strand shown
T11 sequence: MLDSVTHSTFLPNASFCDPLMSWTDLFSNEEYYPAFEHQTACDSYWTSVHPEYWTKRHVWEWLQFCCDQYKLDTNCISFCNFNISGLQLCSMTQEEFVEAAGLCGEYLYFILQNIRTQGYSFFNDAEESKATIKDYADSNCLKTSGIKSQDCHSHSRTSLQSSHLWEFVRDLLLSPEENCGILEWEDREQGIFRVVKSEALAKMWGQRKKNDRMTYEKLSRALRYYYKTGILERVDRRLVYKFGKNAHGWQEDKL
Procedure, shortened: as §1

ETV3 = molecular target: T12, ETV3 (Homo sapiens, UniProt P41162-2 1-143); conditions: protein: recombinant; tags: N-terminal GST; dsDNA, one strand shown
T12 sequence: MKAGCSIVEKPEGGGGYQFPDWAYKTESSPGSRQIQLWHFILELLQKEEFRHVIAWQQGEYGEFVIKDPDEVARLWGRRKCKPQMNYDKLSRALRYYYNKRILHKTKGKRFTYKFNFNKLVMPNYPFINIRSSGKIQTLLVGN
Procedure, shortened: as §1

ETV6 = ETV6 (Homo sapiens, UniProt P41212 1-452); conditions: protein: recombinant; tags: N-terminal GST; dsDNA, one strand shown
Sequence of ETV6 (P41212 whole entry): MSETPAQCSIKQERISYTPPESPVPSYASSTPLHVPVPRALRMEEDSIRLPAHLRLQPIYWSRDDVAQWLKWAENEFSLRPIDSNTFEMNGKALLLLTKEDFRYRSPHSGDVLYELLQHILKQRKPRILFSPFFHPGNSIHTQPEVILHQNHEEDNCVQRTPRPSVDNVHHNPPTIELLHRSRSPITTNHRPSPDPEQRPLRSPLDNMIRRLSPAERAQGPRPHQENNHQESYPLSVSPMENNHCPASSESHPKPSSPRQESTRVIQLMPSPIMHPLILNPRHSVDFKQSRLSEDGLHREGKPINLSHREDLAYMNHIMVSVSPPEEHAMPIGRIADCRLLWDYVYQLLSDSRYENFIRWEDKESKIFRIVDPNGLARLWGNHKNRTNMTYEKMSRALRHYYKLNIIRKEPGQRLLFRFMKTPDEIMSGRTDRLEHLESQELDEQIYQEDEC
Procedure, shortened: as §1

ATCTAT
binding signal (FEV): 1.08 fold enrichment (6-mer frequency, TF over GST control)
binding signal (ETV5): 1.15 fold enrichment (6-mer frequency, TF over GST control)
binding signal (HSF1): 1.32 fold enrichment (6-mer frequency, TF over GST control)
binding signal (SPIC): 1.27 fold enrichment (6-mer frequency, TF over GST control)
binding signal (ELF4): 1.21 fold enrichment (6-mer frequency, TF over GST control)
binding signal (ELK4): 1.18 fold enrichment (6-mer frequency, TF over GST control)
binding signal (ETV2): 1.13 fold enrichment (6-mer frequency, TF over GST control)
binding signal (ELF3): 1.23 fold enrichment (6-mer frequency, TF over GST control)
binding signal (CRX): 1.42 fold enrichment (6-mer frequency, TF over GST control)
binding signal (ETV1): 1.16 fold enrichment (6-mer frequency, TF over GST control)
binding signal (ERF): 1.12 fold enrichment (6-mer frequency, TF over GST control)
binding signal (ETV3L): 1.07 fold enrichment (6-mer frequency, TF over GST control)
binding signal (ETS2): 1.15 fold enrichment (6-mer frequency, TF over GST control)
binding signal (SPDEF): 1.17 fold enrichment (6-mer frequency, TF over GST control)
binding signal (ETV7): 1.18 fold enrichment (6-mer frequency, TF over GST control)
binding signal (ELF5): 1.05 fold enrichment (6-mer frequency, TF over GST control)
binding signal (ETV3): 1.12 fold enrichment (6-mer frequency, TF over GST control)
binding signal (ETV6): 1.14 fold enrichment (6-mer frequency, TF over GST control)
